Results on 87 molecules are retold here after ChEMBL document CHEMBL3988442, “University of Dundee, Small-Polar-MMV Screening Library” (2021).

Among all 48,000 compounds or so, about 13,000 (27%) showed an effect of 50% or more. The list shows a part of the results.

This experiment deals with Wolbachia pipientis. In words: Anti-Wolbachia Cell-Based Screen. In kind it is functional. More on the design: scale not given: in the data most compounds retested in dose-response had high values. The following applies: 5 µM.
For `O=C(C1CCC1)N1CCC2(CC1)CNCCO2`, the “Percent Effect” value was determined as -23.25%.
As to `Cc1ccnc(NCCNC(=O)C2CC3(CCNCC3)CN2C)c1` (configuration not stated), the “Percent Effect” value was 2.033%.
`O=C1NC[C@H]2CN(C3CCOCC3)CCN12`: the “Percent Effect” value is listed as -8.801%.
For `O=C(O)C(F)(F)F.O=C(O)C(F)(F)F.c1cncc(CO[C@H]2CO[C@@]3(CCN(Cc4ccoc4)C3)C2)c1`, the “Percent Effect” value was -6.874%.
Take `O=C(N[C@H]1COC[C@@H]1N1CCCC1)c1csc(-c2cccs2)n1`: the “Percent Effect” value amounted to 103.2%.
Consider `Oc1cccc(CN2C[C@H]3CC[C@@H]2CN(Cc2ccncc2)C3)c1`, for which the “Percent Effect” value was -4.265%.
For the molecule `COCCN1C[C@H]2CC[C@@H]1CN(Cc1ccc3ccccc3n1)C2`, the “Percent Effect” value is 26.94%.
With `O=C(NC1CCC1)[C@@H]1C[C@@H]2CCN(Cc3ccncc3)C[C@H]2O1.O=C(O)C(F)(F)F.O=C(O)C(F)(F)F` the figure was -10.63%; with `CC(C)CN1CCNC(=O)C12CCN(C(=O)c1ccccn1)CC2`, -2.981%; with `CCOC[C@H]1CC[C@H]2[C@H](CCN2Cc2c(C)noc2C)O1.O=C(O)C(F)(F)F`, 4.615%.
As for `Cc1c(CN2CCCC(C(=O)c3ccc(C(C)(C)C)cc3)C2)cnn1C` (configuration not stated), the figure is 35.11%.
Consider `O=C(c1cccnc1)N1CCO[C@@H]2CNC[C@@H]21`, for which the “Percent Effect” value worked out at 100.8%.
With `Cc1ncsc1CN1C[C@H](OCc2ccncc2)[C@H]2OCCC[C@H]21.O=C(O)C(F)(F)F.O=C(O)C(F)(F)F` the figure was -13.88%; with `CN1CCO[C@@H]2CN(C(=O)c3ccc4ncccc4c3)CC[C@@H]2C1.O=C(O)C(F)(F)F.O=C(O)C(F)(F)F`, -8.044%.
For the molecule `CNC(=O)[C@@H]1C[C@H]2CN(c3ncccn3)C[C@H]2N1C(C)C.O=C(O)C(F)(F)F.O=C(O)C(F)(F)F`, the “Percent Effect” value is given as -5.727%.
As to `CC(Cn1cccn1)NCc1csc(-c2cccs2)n1` (configuration not stated), the “Percent Effect” value is on record as 1.256%.
With `CN(C)c1ncc2c(n1)C1(CCN(CC3CC3)C1)COC2.O=C(O)C(F)(F)F` (configuration not stated), the “Percent Effect” value is given as -11.31%.
Turning to `CN1CCN(S(=O)(=O)c2cccc(F)c2)Cc2cccnc21.O=C(O)C(F)(F)F`, the “Percent Effect” value was determined as 100.3%.
Regarding `O=C(c1ccco1)N1CCO[C@@H]2CNC[C@@H]21`, the “Percent Effect” value stood at 105.9%.
For `Cl.O=C(N[C@H]1CN[C@H]2CCCO[C@H]21)c1ccno1`, the “Percent Effect” value is listed as -7.03%.
With `CC(C)(C)n1cc(C(=O)NCCN2CCOCC2)c2cccnc21` the figure was 135%; with `COCC(=O)NC(C)Cc1cccc(OC)c1` (configuration not stated), -11.91%; with `CCCSCC(=O)N1C[C@H]2CC[C@@H]1CN(Cc1cccnc1)C2`, -15.35%.
Regarding `O=C(O)C(F)(F)F.c1cncc(CN2C[C@H]3CCC[C@@H](CNc4cnccn4)[C@H]3C2)c1`, the “Percent Effect” value worked out at 134.5%.
With `CCCN1C[C@H]2CC[C@@H]1CN(C(=O)Cc1c(C)nc(CC)[nH]c1=O)C2`, the “Percent Effect” value is listed as 6.983%.
As for `Cc1cccc(C(=O)N2C[C@@H]3OCCN(C(C)C)[C@@H]3C2)n1`, the figure is -13.51%.
For the molecule `COc1cc(CNC(C)Cn2cccn2)cc2c1OCCO2.Cl` (configuration not stated), the “Percent Effect” value worked out at 99.62%.
With `Cc1nnsc1CN1C[C@H]2CC[C@@H]1CN(Cc1ccccn1)C2` the figure was -5.416%; with `CC(C)CNC(=O)N1C[C@H]2CCN[C@H]2C1`, -21.84%.
Consider `CN1CCC(N(C)c2ccccc2CNCc2ccco2)CC1`, for which the “Percent Effect” value is 13.84%.
As for `CCc1nc(CNC(C)Cn2cccn2)cs1` (configuration not stated), the figure is 2.575%; as for `Cc1ccc2c(n1)N(CC1CC1)CCN(Cc1ccco1)C2.O=C(O)C(F)(F)F.O=C(O)C(F)(F)F`, 13.96%; as for `O=C(O)C(F)(F)F.O=C(O)C(F)(F)F.O=C(O)C(F)(F)F.c1ccc(CN2C[C@@H]3CCCO[C@@H]3[C@H](Nc3ccccn3)C2)nc1`, -7.621%.
Regarding `c1ccc(COC[C@@]23CCC[C@@H]2CN(Cc2ccccn2)C3)nc1`, the “Percent Effect” value was -0.5697%.
Turning to `CN1CCCC(c2n[nH]c3ncccc23)C1` (configuration not stated), the “Percent Effect” value is -5.321%.
As to `CN1CCC2(CC1)C(=O)N(c1cccnc1)c1ccc(F)cc12.Cl`, the “Percent Effect” value is listed as -1.333%.
As to `CC(C)C(NC(=O)c1ccccc1F)C(=O)N1CCC2(CC1)OCCO2` (configuration not stated), the “Percent Effect” value is on record as -11.28%.
With `COCCN(C)C(C)Cc1ccccc1OC` (configuration not stated), the “Percent Effect” value is -4.833%.
Turning to `CCCN(CCN(C)C)C(=O)Cc1cn2ccsc2n1`, the “Percent Effect” value is given as -3.087%.
As for `Cc1cc(C(=O)NCC(=O)N2CCOCC2)nn1C(C)(C)C`, the figure is 90.04%; as for `COCC(=O)NC[C@H]1C[C@@H]2CCN1C[C@@H]2CN1CCc2ccccc21`, -6.803%; as for `Cc1noc([C@@H]2C[C@H]3CN(Cc4cc(C)on4)C[C@H]3O2)n1.O=C(O)C(F)(F)F`, 5.383%.
For `Cn1ccnc1CN1C[C@@H]2OCCN(c3ncccn3)[C@@H]2C1`, the “Percent Effect” value is on record as 7.273%.
As to `CO[C@@H]1CC[C@H]2[C@H]1OCCN2CC1CCOCC1.O=C(O)C(F)(F)F`, the “Percent Effect” value is reported as 4.293%.
With `CNCCc1nc2cc(Cl)ccc2[nH]1.Cl.Cl` the figure was 8.686%; with `O=C(N[C@H]1COC[C@@H]1N1CCCC1)c1csc(Cc2ccccc2)n1`, 115.4%; with `CN1CCOC(CN(C(=O)CN2CCCC2=O)c2nccs2)C1` (configuration not stated), 101.5%.
With `CN(C)CCN(C)C[C@H]1CN2CC[C@H]1C[C@@H]2CNC(=O)Nc1ccsc1`, the “Percent Effect” value was 9.133%.
Regarding `Cc1oc(-c2ccco2)nc1CC(=O)N1CCN(CC(C)O)CC1` (configuration not stated), the “Percent Effect” value was 16.55%.
As for `Cc1ccc(NC(=O)CNC(C)Cc2ccsc2)cc1F` (configuration not stated), the “Percent Effect” value is listed as 8.644%.
As to `Cc1ccc(CN2C[C@@H]3CN(c4ncccn4)C[C@@H]3C2)cc1.O=C(O)C(F)(F)F`, the “Percent Effect” value amounted to 6.326%.
Consider `COC[C@@H]1CCC[C@]12CN(Cc1cccc(C)n1)CCO2.O=C(O)C(F)(F)F.O=C(O)C(F)(F)F`, for which the “Percent Effect” value was 6.622%.
Regarding `CC(C)N1CC[C@@H]2OC[C@H](C(=O)Nc3cccnc3)C[C@@H]2C1.O=C(O)C(F)(F)F.O=C(O)C(F)(F)F`, the “Percent Effect” value is 84.8%.
With `Cc1nn(C)c2ncc(S(=O)(=O)N3CCCN4CCCC4C3)cc12` (configuration not stated), the “Percent Effect” value worked out at -8.04%.
Turning to `COCCN1CCC2(C1)CN(c1ncc(F)cn1)C2.O=C(O)C(F)(F)F`, the “Percent Effect” value was determined as 4.032%.
For `Cc1noc(C)c1CN1CC[C@@H]2O[C@H](COCC3CC3)CC[C@@H]21.O=C(O)C(F)(F)F`, the “Percent Effect” value is given as 3.642%.
With `O=C(O)C(F)(F)F.O=C(O)C(F)(F)F.c1cncc(COC[C@@H]2CCC[C@]23CNCCO3)c1` the figure was 101.8%; with `NC(=O)C1CN(C(=O)Cc2cccnc2)CCN(C2CCOCC2)C1` (configuration not stated), 108.4%; with `O=C1Nc2ccccc2CC12CCCN2Cc1ccccn1` (configuration not stated), 100.2%.
On to `Cc1noc(C)c1CN1CCCC2(C1)CN(c1nncs1)CCO2` (configuration not stated), for which the “Percent Effect” value came to -8.738%.
Consider `Cc1ccccc1CC(=O)N1C[C@@H](O)[C@H](N2CCN(C)CC2)C1`, for which the “Percent Effect” value turned out to be 176.4%.
Regarding `CC(C)N1CCC2(CC1)C(=O)N(c1cccnc1)c1c(F)cccc12.Cl`, the “Percent Effect” value is -0.101%.
With `CC[C@@H]1N(Cc2ccncc2)CCC[C@]12CCC(=O)N2CCOC.O=C(O)C(F)(F)F.O=C(O)C(F)(F)F` the figure was 102.9%.
In the case of `O=C(O)C(F)(F)F.c1ccc(NC[C@@H]2CCC[C@@H]3CN(Cc4nccs4)C[C@@H]32)nc1`, the “Percent Effect” value is on record as -15.69%.
As for `c1cnc(N2CCCC3(CCN(Cc4cccs4)C3)C2)nc1` (configuration not stated), the figure is 109.3%.
Turning to `N#Cc1cccnc1NCCNC(=O)N1CCN2CCCCC2C1` (configuration not stated), the “Percent Effect” value was found to be -6.324%.
With `Cc1nc(CN2C[C@@H]3CN(C(=O)Cc4ccccn4)C[C@@H]3C2)cs1.O=C(O)C(F)(F)F.O=C(O)C(F)(F)F` the figure was 107.4%; with `O=C(Cn1ccc2c(Cl)cccc21)N1CCC2(CC1)OCCO2`, 11.16%.
Consider `COc1ncnc(N)c1CNCCc1ccccc1`, for which the “Percent Effect” value stood at 127.7%.
On to `NC(=O)CN1CCCN(C(=O)Cc2ccc3ccccc3c2)CC1`, for which the “Percent Effect” value is -1.177%.
Turning to `O=C(O)C(F)(F)F.O=C(O)C(F)(F)F.O=C1NCC[C@]12CN(Cc1ccncc1)C[C@H]2c1ccccc1`, the “Percent Effect” value is given as 4.919%.
In the case of `CCn1ccnc1CN1CCCN(C(=O)Cc2ccc(C)s2)CC1`, the “Percent Effect” value was 99.83%.
Take `Cc1cc(C)nc(C2CCCNC2)n1.Cl.Cl` (configuration not stated): the “Percent Effect” value came to 131.4%.
For the molecule `CC(Cn1cccn1)NCC(=O)NC1CCOCC1` (configuration not stated), the “Percent Effect” value is recorded as 1.6%.
For the molecule `Cc1ccc2c(c1)C(NC(C)C)CC21CCNCC1.Cl` (configuration not stated), the “Percent Effect” value is -5.487%.
`O=C(O)CC(O)(CC(=O)O)C(=O)O.O[C@@]1(c2ccccn2)CC[C@H]2CN(Cc3cccc(Cl)c3Cl)C[C@H]21`: the “Percent Effect” value is -2.173%.
Take `CCN1CCN(C(=O)Cc2ccc(S(=O)(=O)C(F)F)cc2)CC1`: the “Percent Effect” value worked out at -2.606%.
As for `CN1CC[C@@H]2OC[C@H](C(=O)N(C)Cc3ccccn3)C[C@@H]2C1.O=C(O)C(F)(F)F.O=C(O)C(F)(F)F`, the figure is 91.38%; as for `CO[C@@H]1CCN(c2ncc(F)cn2)[C@@H]2CN(CC3CC3)C[C@@H]21`, 9.085%; as for `COC(=O)C(CO)NC(=O)c1cn(Cc2ccccc2F)nn1` (configuration not stated), -17.52%.
Consider `CCN1CCOCC2(C1)CN(C(=O)c1c(C)noc1C)CCO2` (configuration not stated), for which the “Percent Effect” value is 103.8%.
For the molecule `CC(Cn1cncn1)NCc1ccc2nonc2c1` (configuration not stated), the “Percent Effect” value was -26.41%.
As for `Cc1nc(CC(=O)N2CCN(C)CC2c2ccccc2)cs1` (configuration not stated), the “Percent Effect” value is given as -2.978%.
For the molecule `CCOC(=O)N1CCC2(CCNC2)C1.Cl` (configuration not stated), the “Percent Effect” value amounted to -20.05%.
For the molecule `COc1ncccc1CN1CC[C@H]2[C@H]1CCN2CCN(C)C.O=C(O)C(F)(F)F.O=C(O)C(F)(F)F.O=C(O)C(F)(F)F.O=C(O)C(F)(F)F`, the “Percent Effect” value was -2.708%.
Regarding `CN(C)C(=O)N1CCC2(C1)CN(c1cccnc1)C(=O)CN2C` (configuration not stated), the “Percent Effect” value turned out to be 109.4%.
On to `O=C(O)C(F)(F)F.O=C(O)C(F)(F)F.O=C1N(c2cncnc2)CCC12CCCN(Cc1ccccn1)C2` (configuration not stated), for which the “Percent Effect” value is recorded as -2.82%.
